Out of some 310,000 compounds screened, about 2,200 (0.71%) showed an effect of 50% or more. Effects have a minus sign here. What follows is part of a selection rich in strong results, with near analogues and random picks from the rest.

Chain of human ether-à-go-go-related gene (hERG) potassium channel (Q12809 whole entry, looked up): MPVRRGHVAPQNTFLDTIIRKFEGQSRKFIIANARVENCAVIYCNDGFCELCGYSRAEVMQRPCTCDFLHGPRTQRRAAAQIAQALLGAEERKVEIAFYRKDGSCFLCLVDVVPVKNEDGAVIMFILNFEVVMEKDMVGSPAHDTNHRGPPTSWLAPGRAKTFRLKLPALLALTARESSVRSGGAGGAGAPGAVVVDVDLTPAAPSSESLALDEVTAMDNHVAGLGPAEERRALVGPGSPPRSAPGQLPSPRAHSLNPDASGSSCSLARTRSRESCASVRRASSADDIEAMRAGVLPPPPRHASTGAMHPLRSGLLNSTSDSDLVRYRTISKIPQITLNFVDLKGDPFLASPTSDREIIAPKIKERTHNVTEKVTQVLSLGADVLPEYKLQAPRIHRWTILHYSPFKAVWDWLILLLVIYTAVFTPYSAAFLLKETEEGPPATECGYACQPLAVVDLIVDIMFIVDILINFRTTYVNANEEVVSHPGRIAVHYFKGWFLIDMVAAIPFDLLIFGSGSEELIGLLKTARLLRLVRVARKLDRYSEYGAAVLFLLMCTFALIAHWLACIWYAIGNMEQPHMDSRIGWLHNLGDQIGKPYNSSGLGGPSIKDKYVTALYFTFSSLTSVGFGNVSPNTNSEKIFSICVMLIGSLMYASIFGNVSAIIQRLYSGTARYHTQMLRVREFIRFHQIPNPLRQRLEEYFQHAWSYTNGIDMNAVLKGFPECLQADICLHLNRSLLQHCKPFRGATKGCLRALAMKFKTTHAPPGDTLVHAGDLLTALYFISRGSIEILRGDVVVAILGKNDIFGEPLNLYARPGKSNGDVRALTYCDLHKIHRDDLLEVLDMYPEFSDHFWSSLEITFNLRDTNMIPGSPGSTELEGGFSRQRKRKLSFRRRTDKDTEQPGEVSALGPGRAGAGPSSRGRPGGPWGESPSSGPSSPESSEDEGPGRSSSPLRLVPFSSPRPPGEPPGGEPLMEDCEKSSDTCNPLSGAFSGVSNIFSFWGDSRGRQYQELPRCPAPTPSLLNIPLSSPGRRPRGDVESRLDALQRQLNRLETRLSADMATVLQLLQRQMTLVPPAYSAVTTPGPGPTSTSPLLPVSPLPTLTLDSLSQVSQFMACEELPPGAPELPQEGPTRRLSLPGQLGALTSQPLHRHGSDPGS

This experiment addresses human ether-à-go-go-related gene (hERG) potassium channel (human, UniProt Q12809). The experiment is described as follows: primary screen, population patch clamp on CHO cells stably expressing hERG; higher = less effect of the substance.
For `Cc1ccc(C(=O)COC(=O)C2C3C=CC(C3)C2C(=O)OCC(=O)c2ccc(C)c(C)c2)cc1C` (stereo not drawn), the “hERG current change (%, negative = inhibition) at 1uM” value is given as 11.2%. For the compound `O=[N+]([O-])c1ccc(NC(=S)N/C(=N/CS(=O)(=O)c2ccccc2)c2ccccc2)cc1`, the “hERG current change (%, negative = inhibition) at 1uM” value is 11%.

On to `Cc1c(Cl)ccc(S(=O)(=O)NCCCn2ccnc2)c1Cl`, for which the “hERG current change (%, negative = inhibition) at 1uM” value worked out at 12.2%. To `Cc1ccc(N(CC(O)CN2CCOCC2)S(=O)(=O)c2ccc([N+](=O)[O-])cc2)cc1` (stereo not drawn) belongs -49.1%. To `CCN(CC)CCCNC(CC(=O)Nc1cccc([N+](=O)[O-])c1)C(=O)O` (stereo not drawn) belongs 3.62%; to `COc1ccccc1OCc1ccc(C(=O)NN)cc1`, 5.11%; to `COc1cc(/C=C(\C#N)C(=O)Nc2ccccc2F)ccc1OCCN1CCOCC1`, -25.6%.

As to `CC(=O)Oc1ccc(-c2cccc(C(=O)NCCO)c2)cc1`, the “hERG current change (%, negative = inhibition) at 1uM” value was 16.3%.

For `COC(=O)Oc1ccc(/C=N/NC(=O)CN(c2ccccc2Cl)S(C)(=O)=O)cc1OC`, the “hERG current change (%, negative = inhibition) at 1uM” value is 9.16%. Take `Cc1ccc(C)c(-n2c(C)nc3ccccc3c2=O)c1`: the “hERG current change (%, negative = inhibition) at 1uM” value is on record as 13.2%. As for `Cc1ccc(NC(=O)N2CCN(C/C=C/c3ccccc3)CC2)cc1`, the figure is -10.7%; as for `CCCN1CCN(C(=O)c2oc3c(Cl)cccc3c2C)CC1`, -0.0965%; as for `CCCCCCCCCCOC(=O)Cn1c(COc2ccc(OC)cc2)[n+](C)c2ccccc21.[Cl-]`, -70.9%. Regarding `O=S(=O)(c1cccs1)N1CCN(c2ccnc3cc(Cl)ccc23)CC1`, the “hERG current change (%, negative = inhibition) at 1uM” value was determined as -2.74%. As for `Cl.OC(COc1ccc(Cl)cc1)CN1C2=NCCCN2c2ccccc21` (stereo not drawn), the figure is -82%; as for `Cc1ccc([C@H]2C(C#N)=C(N)Oc3cc(C)oc(=O)c32)o1`, 12.8%. To `Cc1nnc(NC(=O)CSc2nnc(CC(=O)Nc3ccccc3C)n2C)s1` belongs 17.4%; to `COc1ccc(C(=O)C2CCCN(C/C=C/c3ccccc3OC)C2)c(OC)c1` (stereo not drawn), -78.6%; to `Cc1occc1-c1nnc(SCC(=O)Nc2ccccc2)n1CCc1ccccc1`, -20.1%. In the case of `CCCCN(CC)Cc1c(C)[nH]c2c(ccc3ccccc32)c1=O`, the “hERG current change (%, negative = inhibition) at 1uM” value was -49.6%.

As to `Cn1c(CN2CCCC2)nc2cc(NS(=O)(=O)c3ccc(Cl)cc3)ccc21`, the “hERG current change (%, negative = inhibition) at 1uM” value is -31%. To `CC(=O)Nc1sc2c(c1C#N)CCC(C)C2` (stereo not drawn) belongs 11.7%. As for `CC(C)(C)CN1CCNC(=O)C1CC(=O)NCCc1cnn(-c2ccccc2)c1` (stereo not drawn), the figure is 5.53%; as for `O=S(=O)(c1ccccc1Cl)N1CCC(Cc2ccccc2)CC1`, 13.5%. As for `COC(=O)c1ccc(C)c(NC(=O)c2ccc(Cl)c([N+](=O)[O-])c2)c1`, the figure is 5.94%; as for `O=C(Nc1nc2ccccc2n1CCN1CCCCC1)c1ccco1`, -37.4%. With `COC(=O)C1C(=O)NCC1c1ccc(C)cc1` (stereo not drawn), the “hERG current change (%, negative = inhibition) at 1uM” value is recorded as 11.9%. As for `CCc1ccc2oc(C(=O)N3CCN(c4ccc(OC)cc4)CC3)cc(=O)c2c1`, the figure is 1.45%. To `O=C(CC(=O)N/N=C/c1ccccc1)NCc1ccccc1` belongs 8.85%; to `CC(Oc1ccc(Cl)cc1)C(=O)Nc1ccccc1C(=O)N1CCOCC1` (stereo not drawn), -1.27%; to `N#Cc1ccc(-c2ccc(OCC(O)CN3CCOCC3)cc2)cc1` (stereo not drawn), 7.69%.

`CCCN1CCN(C(=O)c2ccc(-c3ccc([N+](=O)[O-])cc3)o2)CC1`: the “hERG current change (%, negative = inhibition) at 1uM” value is reported as -70.1%. To `Cc1cccc(NC(=O)Cn2c(=O)n(Cc3ccco3)c(=N)c3c4c(sc32)COC(C)(C)C4)c1` belongs 3%. `CCOC(=O)C1(CCCc2ccccc2)CCN(Cc2cn(CC)nc2C)CC1`: the “hERG current change (%, negative = inhibition) at 1uM” value is -59.8%. For `COc1ccccc1N1C(=O)[C@@H]2[C@H](C1=O)[C@H](C(=O)c1ccc(OC(C)=O)cc1)N1N=CC=C[C@@H]21`, the “hERG current change (%, negative = inhibition) at 1uM” value is listed as 15.9%. Regarding `COC(=O)c1c(NC(=O)CN2C(=O)C(=O)N(CC(C)C)C2=O)sc(C)c1C`, the “hERG current change (%, negative = inhibition) at 1uM” value was 9.77%. To `NC(=O)C1(N2CCCCC2)CCN(CC(=O)Nc2cc(Cl)ccc2Cl)CC1` belongs -55.3%. `Cl.O=C(c1ccco1)N(CCCN1CCOCC1)c1nc(-c2ccc(Cl)cc2)cs1`: the “hERG current change (%, negative = inhibition) at 1uM” value is given as -5.41%. Turning to `Oc1[nH]c2ccccc2c1N=Nc1nc2ccccc2s1`, the “hERG current change (%, negative = inhibition) at 1uM” value stood at -3.26%. On to `O=C1NN=COc2ccccc21`, for which the “hERG current change (%, negative = inhibition) at 1uM” value is given as 4.08%. As for `Cc1cccc(-n2c(SCC(=O)Nc3nonc3C)nnc2-c2ccoc2C)c1`, the figure is -81.9%. As for `CN(C(=O)CSc1nnc(CNC(=O)c2ccccc2)o1)c1ccccc1`, the figure is 1.84%; as for `Cn1cc(Cl)c(-c2n[nH]c(=S)n2-c2ccccc2)n1`, 14%. On to `Cc1ccc(S(=O)(=O)N(CC(O)CN2CCCCC2)c2cccc([N+](=O)[O-])c2)cc1` (stereo not drawn), for which the “hERG current change (%, negative = inhibition) at 1uM” value is -73.1%. To `OCCC1CN(Cc2cccn2-c2cccnc2)CCN1CCc1ccccc1` (stereo not drawn) belongs -37.5%. As to `CCOC(=O)C1CCN(C(=O)CCc2c(C)nc3cc(-c4ccc(OC)cc4OC)nn3c2C)CC1`, the “hERG current change (%, negative = inhibition) at 1uM” value is on record as -10.6%.

For `COc1ccc(NC(=O)CN2CCN(c3ccccc3Cl)CC2)cc1`, the “hERG current change (%, negative = inhibition) at 1uM” value amounted to 1.08%. As for `CC1CCN(S(=O)(=O)c2ccc3c(c2)c(=O)c(C(=O)NC2CCCC2)cn3C)CC1`, the figure is 9.59%; as for `CC(=O)Nc1ccc(N/C=C(\C#N)S(=O)(=O)c2ccc(Cl)cc2)cc1`, 11.1%; as for `COc1ccc2oc(=O)cc(CN3CCOCC3)c2c1`, 10.4%. For `O=S1(=O)CCC(NCC2CCCO2)C1` (stereo not drawn), the “hERG current change (%, negative = inhibition) at 1uM” value came to 12.9%. To `C=CCn1c(SCC(=O)N2CCN(c3ccc(F)cc3)CC2)nnc1-c1ccco1` belongs -67%; to `Nc1nc(CN2CCN(c3ccccn3)CC2)nc(Nc2ccc(F)cc2)n1`, -49%; to `O=C(CN1CCN(C(=O)c2ccco2)CC1)NCc1ccc(Cl)cc1`, -35.1%. As for `COc1ccccc1C(=O)Nc1ccnn1C1CCN(CCCC2CCCC2)CC1`, the figure is -93.2%; as for `CC(NC(=O)c1ccccc1)c1nc2ccccc2n1Cc1ccc(C#N)cc1` (stereo not drawn), -35.6%. Regarding `Nc1nc(/C=C/c2cccnc2)nc(-c2ccccc2O)n1`, the “hERG current change (%, negative = inhibition) at 1uM” value is recorded as 10.4%.

As to `CC1NC(=O)N(C)C2NC(=O)N(C)C(c3ccccc3)C12` (stereo not drawn), the “hERG current change (%, negative = inhibition) at 1uM” value was 11.1%. As for `O=C(Nc1ccncc1)Nc1cccc(Cl)c1`, the figure is 6.49%; as for `COc1cc(-c2nc3n(n2)C(c2ccncc2)C2=C(CCCC2=O)N3)cc(OC)c1OC` (stereo not drawn), 26%; as for `COc1ccc(CC(O)CC2c3c(cc4c(c3OC)OCO4)CCN2C)cc1.Cl` (stereo not drawn), -51.8%.

As to `O=C(COC(=O)c1cc[n+]([O-])cc1)Nc1cc([N+](=O)[O-])ccc1Cl`, the “hERG current change (%, negative = inhibition) at 1uM” value was found to be 13.7%. As to `CCN(CC)S(=O)(=O)c1cc(C(=O)Nc2cccnc2)ccc1Cl`, the “hERG current change (%, negative = inhibition) at 1uM” value was -40.3%.

`C[C@@H](C(=O)Nc1ccc2ccccc2c1)[C@@H]1C[C@@]1(C)[C@@H](NC(=O)OCc1ccccc1)c1ccccc1`: the “hERG current change (%, negative = inhibition) at 1uM” value is listed as 14.3%. Take `CCn1c(Cn2nnc(-c3ccccc3)n2)nnc1SCC(=O)Nc1ccc(C(C)=O)cc1`: the “hERG current change (%, negative = inhibition) at 1uM” value is listed as 5.63%. Regarding `CCC(=O)Nc1nnc(-c2ccco2)o1`, the “hERG current change (%, negative = inhibition) at 1uM” value came to 2.56%. To `COc1ccc(S(=O)(=O)Nc2ccc(Cc3ccncc3)cc2)cc1C` belongs 0.33%; to `CN(c1ccccc1)c1nc(N)c([N+](=O)[O-])c(N2CCCCC2)n1`, 7.57%; to `Cc1ccc(N2CC(C(=O)N3CCC4(CC3)CC(=O)c3ccccc3O4)CC2=O)cc1` (stereo not drawn), -47.4%.

Regarding `CCN1CCCC(OC(=O)C(c2ccccc2)c2ccccc2)C1.Cl` (stereo not drawn), the “hERG current change (%, negative = inhibition) at 1uM” value is reported as -53%. As for `O=C(NCc1ccco1)c1cnc2ccccn2c1=O`, the figure is 5.25%; as for `O=C(NC(CC(=O)N1CCN(c2ccc([N+](=O)[O-])cc2)CC1)c1ccccc1)c1ccccc1Cl` (stereo not drawn), -69%. With `CCOc1ccc(CCNC(=O)c2cc(C)nc3ccccc23)cc1OCC`, the “hERG current change (%, negative = inhibition) at 1uM” value was determined as -10.6%. To `O=C1CC2(CCN(C(=O)c3ccccc3[N+](=O)[O-])CC2)Oc2ccccc21` belongs -19%. For the compound `Cc1ccc2nc(N3CCN(C)CC3)c(C#N)cc2c1`, the “hERG current change (%, negative = inhibition) at 1uM” value turned out to be -10%. As for `Cc1ccc(C23CC4CC(CC(C(=O)OCC(=O)NC5CCS(=O)(=O)C5)(C4)C2)C3)cc1` (stereo not drawn), the figure is 1.74%; as for `O=C1CC2(CCN(C(=O)c3ccc(F)cc3)CC2)Oc2ccccc21`, -42.2%; as for `CCOc1ccc(C(=O)N2CCN(c3ccccc3)CC2)cc1OCC`, 1.55%. As to `Cc1cccc(Cn2c(SCCN3CCCCC3)nc3c2c(=O)[nH]c(=O)n3C)c1`, the “hERG current change (%, negative = inhibition) at 1uM” value is given as -80.7%. As for `COc1ccccc1C(=O)Nc1ccccc1N1CCN(C(=O)c2ccc(Cl)cc2)CC1`, the figure is -85.2%; as for `CCc1ccc(NC(=O)CN2CCC(C(=O)c3ccc(OC)cc3)CC2)cc1`, -3.64%; as for `CCCC(O)(CCN1CCOCC1)c1ccc(Cl)cc1` (stereo not drawn), 6.26%.

Consider `O=C(O)CCn1nnc(-c2ccccc2)n1`, for which the “hERG current change (%, negative = inhibition) at 1uM” value is listed as 10.7%. `O=C(O)C1CCCN1C(=O)NC1CCCCC1` (stereo not drawn): the “hERG current change (%, negative = inhibition) at 1uM” value was determined as 17.1%.

For the origin of these results see PMC4336329 (PLoS ONE, 2015).
